# Source: PubChem BioAssay (National Center for Advancing Translational Sciences (NCATS))
# Rows were chosen to be rich in hits. Some 4.6% of all compounds tested hit in one or more screens of this group.
# LASV entry inh – Lassa virus entry inhibition; actives 1.2% (n = 300,000); Lassa virus pseudotype entry inhibition, cell reporter; Potency, µM (doses to about 37.9 µM), for inactives: at the highest dose activity change, negative = inhibition, hits mostly inhibitors; calls by dose curve; tested in HEK293 cells; note: nearly all actives have a fitted effect of over 50% in size
# MARV entry inh – blocks Marburg virus binding to or entry into cells; AID 540276; Marburg virus pseudotyped entry inhibition, cell reporter; Potency, µM (doses to about 37.8 µM), for the others: at the top dose activity change, negative = inhibition, most hits filed as inhibitors; actives 1.8% (n = 300,000); calls by dose curve; tested in HEK293 cells
# Vaccinia Venus – vaccinia inhibition (Venus reporter); Potency, µM (series often up to 36.5 µM), for the others: at the top dose activity change, negative = inhibition, usual class: inhibitors; AID 720580; actives 0.46% (n = 330,000); Vaccinia virus Venus reporter expression, fluorescence; calls by dose curve; tested in A549 cells; note: nearly all actives have a fitted effect of over 30% in size
# HCV inh – blocks hepatitis C virus; Huh7.5.1 HCVcc-Cre infection, luciferase reporter, 44 h; Potency, µM (series often up to 41.8 µM), for inactives: top-dose activity change, negative = inhibition, usual class: inhibitors; actives 3.4% (n = 340,000); active = well fitted inhibition curve with a large enough effect; inconclusive = small, poorly fitted or top-dose-only effect, or another doubt; inactive = no such curve, though single readings can be large or run the other way
#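 Cells (1,000/well) were plated 4 h before compound, then infected with HCVcc-Cre virus (~0.5 moi). After 44 h further culture, infection was read as luciferase luminescence following a 15 min substrate incubation at room temperature.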
# VACV mCherry inh – vaccinia inhibition (mCherry reporter); Potency, µM (series often up to 36.5 µM), without a hit: top-dose activity change, negative = inhibition, most hits filed as inhibitors; actives 0.63% (n = 310,000); AID 720579; Vaccinia virus mCherry reporter infection, fluorescence; calls by dose curve; tested in A549 cells; note: nearly all actives have a fitted effect of over 35% in size
# The depositor's hits bear a star; i = inactive; ? = inconclusive; . = not tested or not shown; [ ] = another dose, or the depositor's remark. % is set by controls: 0 for no effect and ±100 for the full control effect; potency is the fitted concentration of half-maximal effect.
SMILES,LASV entry inh,MARV entry inh,Vaccinia Venus,HCV inh,VACV mCherry inh
COc1cccc(-c2cc3nc(-c4ccccc4)cc(N4CCCC(O)C4)n3n2)c1 (centres undefined),.,.,.,4µM*,.
CCN1C/C(=C\c2cccc([N+](=O)[O-])c2)C(=O)/C(=C/c2cccc([N+](=O)[O-])c2)C1,2.5µM*,?,-7%,2.5µM*,i
CC1CCC(NC(=O)C2(C)Cc3ccccc3C(=O)N2Cc2ccc(Cl)cc2)CC1 (centres undefined),.,-14%[46.1 µM],-6%,.,1%
CCOc1ccc(CC2NCCc3cc(OCC)c(OCC)cc32)cc1OCC (centres undefined),.,.,.,6.3µM*,.
COc1ccc(C(C(=O)NC2CCCCC2)N(C(=O)CCl)c2ccc(OC)cc2)cc1 (centres undefined),-24%,-15%,-17%,1µM*,i
COc1ccc2c(c1)-c1nc(-n3ncc(C(=O)NCc4cccnc4)c3C3CC3)ncc1CC2,.,.,-18%,.,?
COc1ccc(CCNc2nc3c(c(=O)n(C)c(=O)n3C)n2Cc2ccc(F)cc2)cc1OC,?,6.3µM*,-16%,.,?
CCOC(=O)c1sc(NC(=O)CCN2CCN(CC)CC2)c(C(=O)OCC)c1C,18%,?,4%,10µM*,-13%
COc1cc(OC)cc(-c2cc3nc(C)c(CCC(=O)NCc4ccc(Cl)cc4)c(C)n3n2)c1,?,4.5µM*,-22%,.,-5%
COCOc1ccc(Br)cc1C(=O)[C@@H]1O[C@@H]1c1cccc(OC)c1,.,-17%[14.2 µM],.,.,.
Cc1ccc(-n2c(C)cc(/C=C3\SC(=O)NC3=O)c2C)cc1,.,.,.,11%,.
Nc1ccccc1N=Cc1ccc(-c2cccc(Cl)c2)o1,?,?,?,10µM*,-9%
COc1ccc2c(c1)[C@@]1(OCCC=C[C@@H]1C)C(=O)N2CC=C(C)CCC=C(C)C,.,-10%[14.2 µM],.,.,.
Fc1ccc(N2CCN(Cc3ccccn3)CC2)cc1,17%[46.1 µM],20%[46.1 µM],-2%,9%,i
CC(=S)/C=C1\Sc2ccccc2N1C,-6%,?,4%,2%,i
Ic1ccc(N2CCN(Cc3c[nH]c4ncccc34)CC2)cc1,?,11µM*,?,?,-15%
CC(C(=O)Nc1ccccc1-c1ccccc1)N1CCN(C(=O)c2ccccc2)CC1 (centres undefined),?,?,-29%,-3%,i
COc1cc(Cl)c(C)cc1NC(=O)CC(c1ccc(F)cc1)N1Cc2ccccc2C1=O (centres undefined),3%[46.1 µM],.,-26%,.,-24%
O=C(CCc1c[nH]c2ccccc12)N/N=C/c1ccc2c(c1)OCO2,?,?,-17%,13µM*,-14%
COCCCN(C(=O)c1ccco1)c1nc(-c2ccc(OC)cc2)cs1,?,?,-18%,?,-21%
CCOc1ccc(CCNC(=O)COC(=O)/C=C/c2cccc(OC)c2)cc1OCC,8%,11%,-6%,-29%,-6%
CCCCc1nc(NCCNC(=O)c2ccco2)c(C#N)c2c1CSC(C)(C)C2,3%,-15%,.,11µM*,.
COc1cc(C(=O)OCCCN2CCCN(CCCOC(=O)c3cc(OC)c(OC)c(OC)c3)CC2)cc(OC)c1OC,?,5.2µM*,-9%,8.9µM*,-6%
c1ccc(CCNc2nc(-c3ccccn3)nc3ccccc23)cc1,?,?,-16%,2.8µM*,-23%
COc1ccccc1NS(=O)(=O)c1cc(C(=O)N2CC(C)CC(C)C2)ccc1C (centres undefined),18%,8.2µM*,.,-20%,.
SMILES,LASV entry inh,MARV entry inh,Vaccinia Venus,HCV inh,VACV mCherry inh
COc1cc2cc(CN(CCc3cccc(C)c3)C(=S)NCCCN3CCOCC3)c(=O)[nH]c2cc1OC,?,10µM*,?,?,-3%
CN(C)c1ccc(/C=C/c2c(F)cnc3ccccc23)cc1,.,.,-14%,.,7%
Clc1cccc(CNc2cc(-c3ccccc3)nc3nncn23)c1,?,?,-25%,.,-4%
Cc1ccsc1C(=O)Nc1cc(Cl)ccc1-n1cncn1,-3%,6%,-12%,7.1µM*,i
CCC(=O)/C=C1/Sc2ccc(OC)cc2N1CC,5%,3%,-18%,?,?
CCCCCCCCN1[C@@H](CC(=O)O)c2ccc(/C=C/C(=O)O)cc2S1(=O)=O,.,.,-10%,.,i
CCN1C(=O)[C@@H]2[C@H]3[C@H](O)[C@H](O)CC(=NO[C@H](C)c4cn([C@@H]5COC[C@@H]5O)nn4)[C@@H]3CC[C@H]2C1=O,.,-32%[14.2 µM],.,.,.
CCOc1ccc(CNS(=O)(=O)c2ccc3c(c2)CCCN3C(C)=O)cc1OC,15%[46.1 µM],.,-14%,.,-5%
COc1ccc2ccccc2c1CN1CCc2nnc(C(NS(C)(=O)=O)C(C)C)n2CC1 (centres undefined),.,.,-11%,.,-7%
CCC(=O)N1CCc2cc(Br)cc(S(=O)(=O)N3CCCC(C(=O)Nc4cccc(Cl)c4C)C3)c21 (centres undefined),-17%[46.1 µM],26%[46.1 µM],-12%,.,i
Cc1ccc(-c2nc(Nc3cccc(O)c3)c3ccccc3n2)cc1,.,.,.,28µM*,.
O=c1/c(=C\c2ccccn2)sc2n1CN(c1ccccc1)CN=2,.,14%,.,.,.
CC(C)c1cc(C(=O)Nc2cc(Cl)ccc2O)no1,?,?,-12%,10µM*,i
CCCOC(=O)c1cccc(Nc2nc(-c3cccnc3)nc3ccccc23)c1,?,10µM*,?,?,?
CCCCN(CC)C(=O)CSc1nc2ccccc2c(=O)n1Cc1ccco1,?,.,-26%,.,-21%
COC(=O)c1ccc(OC)c(CSc2nnc(COc3cccc(C)c3)o2)c1,0%,16µM*,.,?,.
CCC1CCc2sc(C(=O)NCC(c3ccc(OC)cc3)N3CCCC3)cc2C1 (centres undefined),?,?,-21%,10µM*,-18%
CCN(c1ccccc1)S(=O)(=O)c1ccc(Cl)c(NC(=O)COC(=O)c2cccc(OC)c2O)c1,-4%,-22%,-7%,-24%,-18%
COc1ccc2[nH]cc(CCNC(=O)c3cnn(-c4ccc(C)cc4)c3C3CCN(C(=O)OC(C)(C)C)CC3)c2c1,?,.,-18%,.,-7%
O=C(c1ccccc1)c1c2c(cc3sc4ccccc4[n+]13)-c1cccc3cccc-2c13,15µM*,?,256%,?,171%
CCCN(CCC)c1nc(-c2ccccc2F)nc2ccccc12,5%[46.1 µM],.,-3%,.,-13%
COc1ccc(N2CCN(C(=O)CSc3nnc4n3C(C)(C)Cc3ccccc3-4)CC2)cc1,-24%,-19%,.,?,.
Cc1ccc(C)c(CN2C(=O)c3ccccc3Sc3ccc(C(=O)NC4CCCC4)cc32)c1,?,.,-5%,.,-7%
CCCCCn1c(=O)[nH]c2cc(C(=O)N3CCN(Cc4ccc5c(c4)OCO5)CC3)ccc2c1=O,?,?,?,2.8µM*,-15%
CCOc1ccccc1C(=O)Nc1ccc(S(=O)(=O)N2CCN(C)CC2)cc1,.,.,.,-24%,.
